Screening results (PubChem BioAssay)
E coli growth-1: E. coli growth inhibition, primary screen, OD600; AID 1053175, 2014; Escherichia coli growth, 23 h; hits give low values; OD600 absorbance (concentration not given with the values); 330,000 compounds, 0.21% hits;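 active means OD600 absorbance below the run mean of sample wells minus 3.6 SD, in any replicate, cut at about 0.56 in these data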
AddAB inh: growth inhibition of E. coli expressing H. pylori AddAB, primary screen, AddAB inhibitor project, absorbance. 330,000 compounds, 0.29% hits. inhibition, % at 11.9 µM. AID 435030, 2010; in the data active means inhibition above about 12%;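 further: 0% = vehicle wells of infected cells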
Tat transport: E. coli Tat export inhibitors, primary screen, MC4100, TorA-mCherry reporter, fluorescence, single point; inhibition, % at 10 µM; 340,000 compounds, 0.036% hits; AID 488895, 2010;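 active means mean replicate inhibition at least 50% and at least half of replicates individually reaching 50%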;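 further: exported cargo escapes ClpAP degradation while cytoplasmic cargo is degraded and loses fluorescence; 0% = median of neutral control wells and 100% = median of NaSCN control wells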
phage Ecoli inh: growth loss of phage-infected E. coli, primary screen, RecBCD inhibitor project, absorbance, with phage, HTS. 360,000 compounds, 0.26% hits. inhibition, % at 11.9 µM; in the data active means inhibition above about 11%
E coli growth-2: E. coli V3065 growth inhibition, primary screen, counter-screen for AddAB inhibitor project, absorbance, OD600. 330,000 compounds, 0.27% hits. 18 h. inhibition, % at 11.9 µM. AID 449728, 2010;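 active means inhibition above the campaign's mean inhibition across all tested compounds plus 3 SD, cut at about 9.9% in these data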;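 further: uninfected addAB+ strain grown without phage in ampicillin broth; 0% = DMSO wells and 100% = ciprofloxacin 0.95 µg/ml wells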
RecBCD conf: growth loss of phage-infected RecBCD+ E. coli, confirmation, RecBCD inhibitor project, absorbance, E. coli V66, T4 gene 2 phage | shares compounds with phage Ecoli inh | E. coli V66 + T4 2- phage, growth OD | inhibition, % at 11.9 µM | 890 compounds, 45% hits | AID 651982, 2013;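 active means mean inhibition over triplicates exceeding the hit threshold derived in the original primary screen, cut at about 11% in these data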
Ecoli viability: E. coli viability inhibition, counter-screen for RecBCD inhibitor project, absorbance, high throughput. AID 651983, 2013. shares compounds with phage Ecoli inh. inhibition, % at 11.9 µM. absorbance (OD) growth. 890 compounds, 29% hits; in the data active means inhibition above about 20%;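 further: E. coli strain V66 grown with compound alone and no phage infection; 0% = bacteria with DMSO vehicle only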
AddAB phage OD: growth loss of phage-infected AddAB-carrying E. coli, confirmation, counter-screen for RecBCD inhibitor project, absorbance, E. coli V3065, T4 phage | shares compounds with phage Ecoli inh | AID 651984, 2013 | E. coli expressing H. pylori AddAB + T4 phage, OD growth; gene 2 mutant T4, recBCD-deleted host | 890 compounds, 45% hits | inhibition, % at 11.9 µM;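 active means mean inhibition above the solvent-only control wells' mean plus 3 SD, cut at about 22% in these data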;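 further: higher means less bacterial growth from phage killing when AddAB is blocked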
Numbers without * were called inactive; x = no result given. Compounds with a hit are over-represented: about 0.5% of the library has one in this group of screens.

SMILES	E coli growth-1	AddAB inh	Tat transport	phage Ecoli inh	E coli growth-2	RecBCD conf	Ecoli viability	AddAB phage OD
CN1CCN(C(=O)N(c2ccccc2)c2ccccc2)CC1	0.698	0.9	6.9	98.4*	0.4	-2.7	-2.0	-0.8
O=C(CN1C(=O)COc2ccccc21)NNC(=O)Nc1ccccc1F	0.693	3.2	-6.4	1.9	-1.4	x	x	x
COC(=O)C1=C(C)N(Cc2ccccc2)C(=NCc2cccc(C(F)(F)F)c2)NC1c1cccc(F)c1 (configuration not stated)	0.637	x	x	x	x	x	x	x
COc1ccccc1NC(=O)NNC(=O)c1ccc2ccccc2c1O	0.677	x	0.0	11.1*	x	8.8	9.7	7.8
O=C(NCCOc1cccc(Cl)c1Cl)c1cc(-n2cnnc2)ccc1Cl	0.727	-1.4	1.8	x	0.3	x	x	x
O=C(CCc1ccccc1)NC(c1cccs1)c1cc(Cl)c2cccnc2c1O (configuration not stated)	0.642	x	-12.3	16.8*	x	8.6	9.2	14.2
CC(=O)NC(c1ccccc1)c1cc([N+](=O)[O-])c2cccnc2c1O (configuration not stated)	0.694	-2.4	0.7	-4.7	-4.9	x	x	x
COc1ccc(N(CC(=O)Nc2cccc(C)c2C)S(=O)(=O)c2c(C)[nH]c(=O)[nH]c2=O)cc1	0.69	0.8	6.1	100.2*	0.3	-4.5	-4.0	-3.2
Nc1nc2cc(Br)ccc2o1	0.648	x	-15.8	13.7*	x	11.0*	11.5	27.6*
CCN1CCN(c2ccc(NC(=O)c3ccc([N+](=O)[O-])o3)cc2Cl)CC1	0.538	x	6.7	20.9*	x	16.1*	17.9	101.6*
Cc1cccc(N=Nc2ccc(O)c3ncccc23)c1	0.716	8.7	2.4	15.9*	6.2	4.7	6.9	4.5
CC(NC(=O)c1ccccc1)c1nc2ccccc2n1Cc1ccccc1F (configuration not stated)	0.732	2.7	x	3.1	-1.2	x	x	x
CCC(=O)NC(c1ccco1)c1cc(Br)c2cccnc2c1O (configuration not stated)	x	x	x	19.6*	x	5.8	10.1	17.6
CCN(CCOC(=O)Nc1ccc(Cl)cc1)C(=O)Nc1ccc(Cl)cc1	x	x	x	11.4*	x	4.5	5.2	1.4
COc1ccc(CNc2ncnc3c2[nH]c2ccccc23)cc1	x	7.8	x	8.4	7.8	x	x	x
Cc1ccccc1N1CCN(c2ncnc3c2cnn3Cc2ccc(Cl)cc2)CC1	x	4.8	0.7	3.0	4.5	x	x	x
Nc1nc(=S)c2ncn(C3OC(CO)CC3O)c2[nH]1 (configuration not stated)	x	x	-2.8	11.5*	x	11.9*	11.1	37.8*
COc1cccc(-c2cnc(C(O)c3ccc(F)cc3)[nH]2)c1 (configuration not stated)	x	x	x	1.7	x	x	x	x
Cc1nnc(SCC2=C(C(=O)O)N3C(=O)[C@@H](NC(=O)Cn4cnnn4)[C@H]3SC2)s1	0.045*	-1.3	-5.8	93.7*	0.5	101.9*	104.4*	2.8
CCN(CC)c1ccc(C(=O)NNC(=O)CCl)cc1	x	-1.3	5.7	0.4	2.0	x	x	x
Cc1ccc(C=NNc2cn[nH]c(=O)n2)o1	0.685	x	x	x	x	x	x	x
O=C(CN1C(=O)COc2ccccc21)Nc1ccccc1F	0.691	-0.1	21.6	14.1*	1.5	-2.7	-2.7	-2.7
O=C(N/N=C/c1ccc(O)cc1O)c1ccc(NC(=O)C2CCCCC2)cc1	x	23.5*	-15.1	23.5*	29.3*	14.0*	18.5	18.0
N=C1/C(=C/c2cccn2CCOc2ccccc2)C(=O)N=C2SC=C(c3ccccc3)N12	0.739	3.6	4.6	2.3	-0.9	x	x	x
O=C(NC(=Nc1nc2ccccc2o1)NC(=O)c1ccccc1)c1ccccc1	0.646	1.0	-8.6	5.9	-0.4	x	x	x
Cc1cccc2cc(CNCc3ccccc3)c(Cl)nc12	0.555	-0.3	2.1	3.8	-0.2	x	x	x
O=C(Nc1ccc(F)cc1)Nc1csc2ccccc12	0.576	6.7	x	12.6*	3.0	3.2	5.4	-1.6
